Laboratory results: PubChem BioAssay (Tox21)
Active and inactive are the calls of the source. Where a call stands in place of a potency, no number is given. The call rests on the fitted dose curve.

target: Gonadotropin-releasing hormone receptor (Homo sapiens) (UniProt P30968); assay: Human gonadotropin-releasing hormone receptor (GnRHR) small molecule agonists, calcium flux assay in GnRHR-HEK293 cells (AID 1920063); details: calcium flux fluorescence, agonist mode; series mostly up to 57.6 µM; further: nearly all actives have a fitted effect of over 35% in size
Sequence (P30968 whole entry, looked up): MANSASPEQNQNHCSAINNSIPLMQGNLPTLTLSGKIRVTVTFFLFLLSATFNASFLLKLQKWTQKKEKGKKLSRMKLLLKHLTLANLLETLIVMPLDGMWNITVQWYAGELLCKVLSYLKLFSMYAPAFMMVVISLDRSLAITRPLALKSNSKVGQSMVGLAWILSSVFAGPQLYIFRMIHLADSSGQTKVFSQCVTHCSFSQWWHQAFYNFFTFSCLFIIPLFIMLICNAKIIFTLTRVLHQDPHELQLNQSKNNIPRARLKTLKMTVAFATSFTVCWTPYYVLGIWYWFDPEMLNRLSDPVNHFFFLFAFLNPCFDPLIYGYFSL
Description: National Center for Advancing Translational Sciences [NCATS]
Division of Preclinical Innovation [DPI]
U.S. Environmental Protection Agency [EPA]
National Institutes of Environmental Health Sciences [NIEHS]
National Toxicology Program [NTP]
U.S. Food and Drug Administration [FDA]
Gonadotropin-releasing hormone receptor (GnRHR) is a G-protein-coupled receptor (GPCR) and acts (through phospholipase C) to increase intracellular inositol trisphosphate and then release intracellular calcium stores. Cell-based GnRHR-Hek293 calcium influx assay is using HEK293 cells that have been genetically engineered to express the human GnRHR, which activity can be measured by calcium signaling. A compound/drug can activate (agonist) GnRHR that can be monitored by levels of intracellular calcium.
GnRHR-HEK293 cells developed by Codex Corp contain human GnRHR reporter gene, which was stably integrated into HEK 293 cells. The compound activation can be detected by fluorescence intensity via calcium flux assay. This cell line has been used to screen the Tox21 10K compound library to identify GnRHR agonists.
GnRHR-Hek293 cells were dispensed at 1500cells/4uL/well in 1536-well black wall/clear bottom plates using a multidrop dispenser. After the assay plates were incubated at a 37 C/5% CO2 incubator for 18 hours, 4 uL of Calcium Dye Solution was added to each well. The plates were incubated at 37 C for 1 hour. For agonist mode, 23 nL of compounds dissolved in DMSO, positive controls or DMSO only was transferred to the assay plate by a pin tool station. The fluorescence intensity in the plates was measured using FDSS 7000EX kinetic plate reader with a filter set of Ex/Em=480/540 for 3 min at 1 sec intervals. Each test compound was measured at 15 concentrations and in triplicates.

Compound	Potency	activity change
CCc1nn(CCCN2CCN(c3cccc(Cl)c3)CC2)c(=O)n1CCOc1ccccc1	inactive	
CCOc1ccc(OCC)c(Cl)c1	inactive	
COC(=O)c1nc(Cl)c(Cl)nc1N	inactive	
S=c1nccc[nH]1	inactive	
BrCc1cccc(Oc2ccccc2)c1	inactive	
CCOC(=O)CC(=O)C(=O)OCC	inactive	
CC(C)c1ccc2ncccc2c1	inactive	
COc1c2occc2c(OC)c2c(=O)cc(C)oc12	inactive	
O=C(OC[C@H]1O[C@@H](OC(=O)c2cc(O)c(O)c(OC(=O)c3cc(O)c(O)c(O)c3)c2)[C@H](OC(=O)c2cc(O)c(O)c(OC(=O)c3cc(O)c(O)c(O)c3)c2)[C@@H](OC(=O)c2cc(O)c(O)c(OC(=O)c3cc(O)c(O)c(O)c3)c2)[C@@H]1OC(=O)c1cc(O)c(O)c(OC(=O)c2cc(O)c(O)c(O)c2)c1)c1cc(O)c(O)c(OC(=O)c2cc(O)c(O)c(O)c2)c1		-0.655% [at 11.8 µM, stronger effect = higher value] (inactive)
Oc1c(Cl)cc(Cl)c2cccnc12	inactive	
COC(=O)CC(C)=O	inactive	
CCCCOc1ccc(N)cc1	inactive	
C=C1CCC2CC1C2(C)C (stereo not given)	inactive	
CCCCCOC(=O)Nc1nc(=O)n([C@@H]2O[C@H](C)[C@@H](O)[C@H]2O)cc1F	inactive	
c1cc2ccc3ccc4ccc5cccc6c(c1)c2c3c4c56		0.532% [at 2.04 µM, stronger effect = higher value] (inactive)
CC(=O)/C(C)=C/C1C(C)=CCCC1(C)C (stereo not given)	inactive	
C[C@H](CCC(=O)O)[C@H]1CC[C@H]2[C@@H]3C(=O)C[C@@H]4CC(=O)CC[C@]4(C)[C@H]3CC(=O)[C@]12C	inactive	
CC(C)(C)NC(=O)[C@@H]1C[C@@H]2CCCC[C@@H]2CN1C[C@@H](O)[C@H](Cc1ccccc1)NC(=O)[C@H](CC(N)=O)NC(=O)c1ccc2ccccc2n1	inactive	
Cc1cccc(N(C)C(=S)Oc2ccc3c(c2)C2CCC3C2)c1 (stereo not given)	inactive	
OCCOCC#CCOCCO	inactive	

Compound	Potency	activity change
O=C(NO)C1(NS(=O)(=O)c2ccc(Oc3ccc(F)cc3)cc2)CCOCC1	inactive	
C[C@@H]1C[C@H]2O[C@@]3(O[C@@H]2C(C)(C)O)[C@H](O)[C@@]2(C)[C@@H]4CC[C@H]5C(C)(C)[C@@H](O[C@@H]6OC[C@@H](O)[C@H](O)[C@H]6O)CC[C@@]56C[C@@]46CC[C@]2(C)[C@@H]13	inactive	
CN(C)CCN(C)CCO	inactive	
CN(C)CCOc1ccc(/C(=C(/CCCl)c2ccccc2)c2ccccc2)cc1	inactive	
C[Si](Cl)(c1ccccc1)c1ccccc1	inactive	
CC(=O)O[Si](C)(OC(C)=O)OC(C)=O	inactive	
O=[N+]([O-])c1ccc(O/N=C/c2cc(Br)c(O)c(Br)c2)c([N+](=O)[O-])c1	inactive	
CCCCCCCCCCCCCCCCCCCl		0.0314% [at 5.22 µM, stronger effect = higher value] (inactive)
C1CN(SSN2CCOCC2)CCO1	inactive	
NCCCC(O)(P(=O)(O)O)P(=O)(O)O	inactive	
OC12N=C(c3ccccc3)SC1Cc1cc(Cl)ccc12 (stereo not given)	inactive	
C=Cc1ccc(OC(C)=O)cc1	inactive	
COc1ccc(COC=O)cc1	inactive	
CC1CCC(CO)CC1 (stereo not given)	inactive	
C[C@@H]1CC[C@H]2C(C)(C)[C@H]3C[C@@]12CC[C@@]3(C)O	inactive	
N[C@@H](C(=O)N[C@@H]1C(=O)N2C(C(=O)O)=C(Cl)CS[C@H]12)c1ccccc1		-0.646% [at 5.22 µM, stronger effect = higher value] (inactive)
OCCN1CCOCC1	inactive	
CC(C)C[C@H](NC(=O)[C@H](Cc1ccccc1)NC(=O)c1cnccn1)B(O)O	inactive	
CCCCOCCOCCOCc1cc2c(cc1CCC)OCO2	inactive	
OC[C@H]1O[C@@H](n2cnc3c(=S)nc[nH]c32)[C@H](O)[C@@H]1O	inactive	
